Assay outcomes from PubChem BioAssay.
A selection: hits, their analogues and other compounds. The true share with any hit is near 2.3%.
MCL1 BIM primary: inhibitors of MCL1 binding to BIM-BH3, primary screen, biochemical, fluorescence polarization; GST-MCL1 / FITC-Bim-BH3 fluorescence polarization; AID 2057, 2009; inhibition, % at 10.9 µM; 320,000 tested, 0.68% active;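 active means inhibition above the mean inhibition of all tested compounds plus 3 SD, set per campaign, cut at about 40% in these data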;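 further: higher means more loss of mP so more displacement of Bim peptide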
Target sequence (Q07820 whole entry, looked up): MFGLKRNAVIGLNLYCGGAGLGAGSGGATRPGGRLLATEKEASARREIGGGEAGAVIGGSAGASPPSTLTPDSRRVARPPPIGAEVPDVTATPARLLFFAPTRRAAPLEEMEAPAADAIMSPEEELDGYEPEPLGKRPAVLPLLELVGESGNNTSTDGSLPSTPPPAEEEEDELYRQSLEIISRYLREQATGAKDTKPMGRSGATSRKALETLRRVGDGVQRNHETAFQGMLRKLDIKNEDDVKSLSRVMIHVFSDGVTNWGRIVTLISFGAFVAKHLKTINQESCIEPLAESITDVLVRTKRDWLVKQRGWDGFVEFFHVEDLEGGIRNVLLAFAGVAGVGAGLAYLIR
Mcl1-Bid inh: Mcl-1/Bid binding inhibitors, primary screen, biochemical, TR-FRET, 1536-well; TR-FRET Mcl-1/Bid-Dy647 peptide binding; AID 1021, 2008; 220,000 tested, 0.97% active; inhibition, % at 21.7 µM;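 active means compounds that cut the binding signal by more than half at the single screening dose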;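 further: His-tagged Mcl-1 with europium anti-His antibody binding Bid BH3 peptide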
Bim-Mcl-1: inhibitors of Bim peptide binding to Mcl-1, primary screen, biochemical, bead-based flow cytometry, multiplex. Bim peptide-Mcl-1 binding. inhibition, % at 10 µM. 190,000 tested, 0.1% active. AID 1009, 2008; in the data active means inhibition above about 40%
GLD-1 RNA inh: GLD-1/TGE RNA complex disruptors, primary screen, biochemical, fluorescence polarization | Female germline-specific tumor suppressor gld-1 (Caenorhabditis elegans), Q17339 | purified GLD-1 + fluorescein TGE RNA | inhibition, % at 5.96 µM | 320,000 tested, 0.44% active;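 active means percent inhibition above a per-plate cutoff, the plate mean of test compounds plus 3 SD, cut at about 30% in these data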
BCLXL inh: inhibitors of human Bcl-xL, primary screen, biochemical, fluorescence polarization, HTS | GST-Bcl-xL / FITC-Bim BH3 peptide fluorescence polarization | inhibition, % at 10.9 µM | 320,000 tested, 0.7% active | AID 2129, 2009;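 active means inhibition above the mean of all tested compounds plus 3 SD, cutoff set per campaign, cut at about 30% in these data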;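 further: inhibitors lower millipolarization by displacing the labeled peptide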
Mcl1 Noxa PPI: Mcl-1/Noxa binding inhibitors, primary screen, biochemical, TR-FRET, 1536-well; Induced myeloid leukemia cell differentiation protein Mcl-1 (Homo sapiens), Q07820; TR-FRET Mcl-1/Noxa peptide binding, 2 h; inhibition, % at 21.7 µM; 220,000 tested, 1.5% active;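 active means compounds that cut the protein-peptide binding signal by more than 50% relative to plate controls in a single-dose test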;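 further: His-tagged Mcl-1 with rhodamine Noxa BH3 peptide and terbium anti-His antibody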
Of the large screens only hits and unclear results are named; the others gave an inactive call.

O=C(Nc1ccc2c(c1)OCCO2)c1cnn(-c2ccccc2)n1	none (no result: Mcl1-Bid inh, Bim-Mcl-1, Mcl1 Noxa PPI)
COc1ccc(NC(=O)COc2ccccc2C)cc1S(=O)(=O)N1CCCCC1	none (no result: Mcl1-Bid inh, Bim-Mcl-1, Mcl1 Noxa PPI)
O=C(NC(=S)Nc1ccc2oc(=O)ccc2c1)c1cccc(Cl)c1	none (no result: Mcl1-Bid inh, Bim-Mcl-1, Mcl1 Noxa PPI)
C=C(CCC(=O)c1ccccc1)C(=O)c1ccccc1	BCLXL inh 85
CCCCCCc1cc2cc(S(=O)(=O)c3ccc(Cl)cc3)c(=O)oc2cc1O	none
c1coc(-c2nc3c4c5c(sc4ncn3n2)CCCC5)c1	Mcl1-Bid inh 97
NC1=NC(=O)C2(COC(c3ccncc3)OC2)S1 (stereo unspecified)	none
CC1(c2ccc3c(c2)OCCO3)NC(=O)N(CC(=O)Nc2ccccc2)C1=O (stereo unspecified)	none (no result: Mcl1-Bid inh, Bim-Mcl-1, Mcl1 Noxa PPI)
Brc1ccc(NC2=Nc3ccccc3CC2)cc1	BCLXL inh 41
Cc1ccc(NC(=O)CSc2nnc(CNC(=O)c3ccco3)n2C)cc1	none (no result: Mcl1-Bid inh, Bim-Mcl-1, Mcl1 Noxa PPI)
CCn1c(COc2cccc(C)c2)nnc1SCC(=O)CC(=O)Nc1ccccc1OC	none
O=C(NNC(=O)c1ccccc1[N+](=O)[O-])c1ccc(NC(=O)c2ccccc2)cc1	none (no result: Mcl1-Bid inh, Bim-Mcl-1, Mcl1 Noxa PPI)
O=[N+]([O-])c1ccc(Cc2ccccn2)c([N+](=O)[O-])c1	none (no result: Mcl1-Bid inh, Bim-Mcl-1, Mcl1 Noxa PPI)
c1ccc2[nH]c(CN3CCOCC3)nc2c1	Mcl1-Bid inh 98
CN(CC(=O)NCCCc1ccccc1)S(=O)(=O)c1ccc(Br)cc1	none (no result: Mcl1-Bid inh, Bim-Mcl-1, Mcl1 Noxa PPI)
CN(C)c1ccc(NC(=O)CCCc2ccccc2)cc1	Mcl1 Noxa PPI 79.4
O=C(O)c1ccc(-c2ccc(/C=C3\NC(=O)N(Cc4ccc(Cl)cc4)C3=O)o2)cc1	Mcl1 Noxa PPI 61 (no result: MCL1 BIM primary, Bim-Mcl-1, GLD-1 RNA inh, BCLXL inh)
Cc1cccc(C(=O)NC(C(=O)Nc2cccc(S(=O)(=O)N3CCCC3)c2)C(C)C)c1 (stereo unspecified)	none (no result: Mcl1-Bid inh, Bim-Mcl-1, Mcl1 Noxa PPI)
COc1cc(C2Nc3cccc4cccc(c34)N2)cc(OC)c1OC(C)=O	MCL1 BIM primary 46, BCLXL inh 39, Mcl1 Noxa PPI 82
C=CCOC(=O)C1=C(C)N=c2s/c(=C3\C(=O)N(CC(=O)O)c4ccccc43)c(=O)n2C1c1ccc(OC)cc1 (stereo unspecified)	Mcl1 Noxa PPI 80.6 (no result: Bim-Mcl-1)
COc1cc(/C=N/NC(=O)c2ccc(COc3cc(C)ccc3C(C)C)cc2)cc(OC)c1O	Mcl1 Noxa PPI 51
COc1ccc(N2CCN(CC(=O)Nc3nc(C)cs3)CC2)cc1	none (no result: Mcl1-Bid inh, Bim-Mcl-1, Mcl1 Noxa PPI)
CCCCC[C@H](O)/C=C/[C@H]1C=CC(=O)[C@@H]1C/C=C\CCCC(=O)O	Mcl1 Noxa PPI 69 (no result: MCL1 BIM primary, GLD-1 RNA inh, BCLXL inh)
CC1(C)CC(=O)c2cnc3c(C#N)cnn3c2C1	Mcl1-Bid inh 52.9
COc1ccc(C(=O)/C=C/C(=O)N(CC(=O)NC2CCCCC2)Cc2cccs2)c(O)c1	none
COc1cc(Cl)c(C)cc1NC(=O)CCCn1c(=O)oc2ccccc21	Mcl1-Bid inh 95
CC(C)C1Nc2ccc(S(N)(=O)=O)cc2C2C=CCC21 (stereo unspecified)	none
Cc1cc(C)c2c(=O)[nH]c(SCC(=O)c3ccc(F)c(C)c3)nc2n1	Mcl1-Bid inh 59
O=C(N/C=C/c1ccco1)NCc1ccccc1	Mcl1 Noxa PPI 63.8
NS(=O)(=O)c1ccc(CCNC(=O)c2cc(-c3ccccn3)nc3ccc(Br)cc23)cc1	none
CN(CC(=O)Nc1ccc(F)cc1)C(=O)CCc1nc2ccccc2c(=O)[nH]1	none (no result: Mcl1-Bid inh, Bim-Mcl-1, Mcl1 Noxa PPI)
CCCCCCC(C)n1[nH]c(=O)cc1N (stereo unspecified)	none (no result: Bim-Mcl-1)
Nc1c(C(=O)Nc2nc3ccccc3s2)sc2nc(-c3cccs3)ccc12	Mcl1-Bid inh 92, Mcl1 Noxa PPI 97
COCCN(CC(=O)NC1CCCCC1)C(=O)/C=C/C(=O)c1ccc(OC)cc1O	Mcl1 Noxa PPI 66 (no result: MCL1 BIM primary, GLD-1 RNA inh, BCLXL inh)
CC(=O)c1c(C)[nH]c(C(=O)OCC(=O)c2ccc(C)s2)c1C	none (no result: Mcl1-Bid inh, Bim-Mcl-1, Mcl1 Noxa PPI)
